High-throughput results (PubChem BioAssay)
An excerpt weighted towards active compounds, which were near 21% of everything screened.
Shiga toxin inh: blocks Shiga toxin action in Vero cells; Vero cells, Shiga toxin protein synthesis inhibition reporter; inhibition, % at 38.7 µM; hit rate 9.2% among 290,000; AID 2315; in the data active = inhibition mostly above about 28%, no sharp cut-off; inactive = mostly below about 43%
NS1 function inh: inhibitors of influenza NS1 protein function. Potency, µM (highest dose often 46.1 µM). hit rate 0.4% among 270,000. AID 2326; calls by dose curve; note: actives are rising curves; nearly all actives have a fitted effect of over 50% in size
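A cell-based growth assay was used: compounds that relieve NS1-induced slow growth of budding yeast raise OD600. Assay medium was yeast nitrogen base with ammonium sulphate and -URA supplement, pH 6.0, with 2% galactose.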
Cycloheximide cs: counter-screen for Shiga toxin inhibitors: cycloheximide protein synthesis inhibition. cell reporter, cycloheximide protein synthesis inhibition counterscreen. max response, %. hit rate 12% among 300,000. AID 2314; in the data active = max response mostly above about 13%, no sharp cut-off; inactive = mostly below about 14%; note: read at 38.3 µM for the half of the compounds with a filed dose
Pf growth 96h: P. falciparum growth inhibition at 96 hours; P. falciparum luciferase reporter growth, 96 h; Potency, µM (top dose mostly 28.7 µM), hits mostly inhibitors; hit rate 6.9% among 320,000
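Two-generation exposure (96 h) targets delayed-death phenotype. Reporter parasites carrying integrated firefly luciferase, in red cells at 2% hematocrit and 0.05% parasitemia final, kept at 37 C, 5% CO2; luminescence loss indicates inhibition.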
SARS PLpro yeast: inhibitors of SARS-CoV papain-like protease in yeast; S. cerevisiae expressing SARS-CoV PLpro, growth rescue; Potency, µM (highest dose often 32.9 µM), usual class: activators; hit rate 0.19% among 330,000; AID 485353; calls by dose curve; note: nearly all actives have a fitted effect of over 55% in size
Pf growth 48h: P. falciparum growth inhibition at 48 hours (one generation) | P. falciparum luciferase growth in erythrocytes, 48 h | Potency, µM (top dose mostly 28.7 µM), most hits filed as inhibitors | hit rate 5.9% among 310,000 | AID 504832
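Luciferase-expressing parasites in RBCs, 2% Hct / 0.1% parasitemia final; RPMI 1640 + 0.5% Albumax; 37 C, 5% CO2, one generation; luminescence read-out, lower signal = inhibition.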
Hits are given with their value; – = inactive; ? = inconclusive; · = no result shown. Unless noted, calls come from the whole dose curve; as a rule, active = well fitted inhibition curve with a large enough effect; inconclusive = small, poorly fitted or top-dose-only effect, or another doubt; inactive = no such curve, though single readings can be large or run the other way.

SMILES	Shiga toxin inh	NS1 function inh	Cycloheximide cs	Pf growth 96h	SARS PLpro yeast	Pf growth 48h
O=C(c1ccco1)N1CCN(c2nc3ccsc3c(=O)s2)CC1	49	–	31	–	–	–
Cc1ccc(-n2ncc3c(=O)n(CC#N)cnc32)cc1C	–	–	65	?	–	–
CCCCn1c(=O)c(CC(C)=O)nc2ccccc21	–	–	–	?	–	–
Cc1ccnc(NC(c2ccccc2O)c2oc(CO)cc(=O)c2O)c1 (stereo not given)	–	–	–	–	?	–
Cc1cc(C)n(C(=O)CNc2ccc(C)c(C)c2)n1	–	–	32	–	–	–
O=C(NCCc1ccccc1)c1n[nH]c2ccccc12	145	–	51	–	–	–
CCOC(=O)c1nn(-c2ccc3ccccc3c2)cc1O	108.4	·	39.0	–	–	–
COC(=O)CS(=O)(=O)c1ccc(C)cc1	–	–	–	–	–	–
CCOC(=O)N1CCC(n2c(SCC(=O)N3CCCC3)nc3ccccc3c2=O)CC1	–	–	–	?	–	?
COc1ccc(C(=O)Nc2ccc(NC(=O)c3cccs3)cc2)cc1[N+](=O)[O-]	–	–	–	–	–	–
Cc1ccc(C(=O)NCc2ccc3c(c2)OCO3)cc1S(=O)(=O)N1CCCCC1	–	–	–	–	–	?
CC(=O)Oc1ccc(-c2cccc(C(=O)OCC(=O)N(C)c3ccccc3)c2)cc1	–	–	–	15µM	–	–
N#Cc1ccc(NC(=O)COC(=O)CCNS(=O)(=O)c2ccccc2)cc1	–	–	45	–	–	–
COc1ccc(-c2csc(-c3ccc(O)cc3)n2)cc1	73	–	52	–	–	–
Cc1ccc(CNc2nc3ccccc3s2)s1	–	–	–	?	–	–
O=C(Nc1oc2ccc(Cl)cc2c(=O)c1-c1ccc(F)cc1)c1ccco1	–	–	–	–	–	–
CCC(C)NC(=O)c1ccc(NC(=O)C2CCCO2)cc1 (stereo not given)	–	–	–	–	–	–
S=C(NCc1ccc(Cl)c(Cl)c1)Nc1ccc2c(c1)OCO2	–	–	–	–	–	–
CN(C)c1cccc(C(=O)NCc2ccc(Cl)cc2)c1	71	–	27	–	–	4.1µM
COC(=O)c1sccc1NC(=O)c1cc(-c2cccc(C)c2)nc2ccccc12	–	–	–	–	–	9.3µM
COc1ccc(S(=O)(=O)N2CCN(C(=O)CCc3c[nH]c4ccccc34)CC2)cc1	·	·	·	?	–	?
Cc1cc(C)c(NC(=S)N(CCN(C)C)Cc2cccs2)c(C)c1	–	·	–	3.3µM	–	–
Cc1[nH]c2ccccc2c1/C=N/NC(=O)c1ccccc1	51	–	42	–	–	–
O=C(O)C[C@]1(C(=O)Nc2ccc(F)cc2)CC(/C=C/c2ccccc2)=NO1	–	–	–	–	–	–
C/C(=N/NC(=O)c1ccco1)c1ccc(NC(=O)c2ccc(Br)o2)cc1	95.8	–	61.6	–	–	–
SMILES	Shiga toxin inh	NS1 function inh	Cycloheximide cs	Pf growth 96h	SARS PLpro yeast	Pf growth 48h
CCOC(=O)c1sc(NC(=O)CCN2C(=O)C3CCCCC3C2=O)cc1C (stereo not given)	·	·	·	?	–	15µM
COc1ccc(C(=O)N[C@H](C(=O)Nc2nc3c(s2)CCCC3)C(C)C)cc1	78.7	–	58.8	–	–	–
Cc1[nH]c2ccccc2c1/C=N/NC(=O)c1cc(C(C)(C)C)[nH]n1	–	–	12	–	–	?
COc1cc2nc(SCc3ccc(C(F)(F)F)cc3)n(Cc3cccs3)c(=N)c2cc1OC	–	–	–	–	–	?
NC(=O)c1cc([N+](=O)[O-])ccc1NCc1ccc(O)cc1	·	·	·	?	–	?
CC(C)CC(=O)Nc1nnc(S(=O)(=O)Nc2ccccc2)s1	–	–	–	–	–	–
O=C(COC(=O)CCNS(=O)(=O)c1ccccc1)Nc1ccc(OC(F)F)cc1	·	·	·	–	–	–
COc1cc(CNc2ccc(NC(C)=O)cc2)ccc1OCc1ccccc1C	87.5	–	46.4	–	–	–
O=C1CCC/C1=C/Nc1ccc2c(c1)OCO2	94.8	–	42.2	–	–	?
COc1ccc(OC)c(COC(=O)c2cccc(S(=O)(=O)N3CCCCC3)c2)c1	·	·	·	·	–	·
O=C(Nc1cc(C(F)(F)F)ccc1-n1cncn1)c1cn2ccccc2n1	·	·	·	·	–	·
